PubChem BioAssay (EPA / NIEHS)
“And” between values parts separate entries of the source, which are not always exact repeats. Equal entries are not always repeated. More than one record can exist for a structure, and the calls need not agree. The source made the active and inactive calls. The calls were made as follows: active = hit-call score of the fitted dose curve at least 0.9, where 1 is the maximum; inactive = score below 0.9.

How the values were obtained:
[1] = read-out: TIMP metallopeptidase inhibitor 2 (TIMP2), TIMP2 (gene 7077); experiment: BSK_KF3CT_TIMP2: BioMAP Diversity Plus: KF3CT Assay for TIMP metallopeptidase inhibitor 2 (TIMP2) Biomarker Activity (AID 2283071); conditions: primary human keratinocytes with fibroblasts; actives raise or lower the signal
Procedure, shortened: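 TIMP-2 measured by ELISA at 24 h in human keratinocyte/fibroblast primary co-cultures exposed to chemicals. Both increases and decreases were fitted against DMSO. Parallel cultures were stained with SRB for total protein as an overt-cytotoxicity check.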

[2] = read-out: C-C motif chemokine 2 (Homo sapiens) (UniProt P13500); experiment: BSK_KF3CT_MCP1: BioMAP Diversity Plus: KF3CT Assay for Monocyte Chemoattractant Protein 1 (MCP1/CCL2) Biomarker Activity (AID 2283073); conditions: primary human keratinocytes with fibroblasts; actives raise or lower the signal
Procedure, shortened: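 Keratinocytes and foreskin fibroblasts were co-cultured, dosed with chemical, and sampled 24 h later. MCP-1 was quantified by ELISA, and the endpoint was analyzed with bidirectional fitting using DMSO as negative control.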

[3] = read-out: Matrix Metallopeptidase 9 (MMP9), MMP9 (gene 4318); experiment: BSK_KF3CT_MMP9: BioMAP Diversity Plus: KF3CT Assay for Matrix Metallopeptidase 9 (MMP9) Biomarker Activity (AID 2283074); conditions: primary human keratinocytes with fibroblasts; actives raise or lower the signal;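 as to AC50: MMP9 protein level quantified by ELISA in the co-culture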
Procedure, shortened: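 ELISA read-out of MMP-9 at 24 h post-dosing in a co-culture of human skin keratinocytes and foreskin fibroblasts. Gain or loss of signal was fitted in both directions against DMSO.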

[4] = read-out: urokinase plasminogen activator (uPA), PLAU (gene 5328); experiment: BSK_KF3CT_uPA: BioMAP Diversity Plus: KF3CT Assay for urokinase plasminogen activator (uPA) Biomarker Activity (AID 2283075); conditions: primary human keratinocytes with fibroblasts; actives raise or lower the signal
Procedure, shortened: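 Skin co-culture (keratinocytes + foreskin fibroblasts), human primary; 24 h post-dose; uPA by ELISA; gain/loss fit vs DMSO baseline.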

CD40, CD40 (gene 958) = experiment: BSK_LPS_CD40: BioMAP Diversity Plus: LPS Assay for CD40 Biomarker Activity (AID 2283076); conditions: primary human HUVEC with PBMC; actives raise or lower the signal
Procedure, shortened: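 CD40 signal, measured by ELISA, is fitted in both directions relative to DMSO vehicle. The system is an LPS-driven human vascular primary co-culture of endothelial cells and PBMC, sampled 24 h after compound addition.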

[5] = read-out: E-selectin (Homo sapiens) (UniProt P16581); experiment: BSK_LPS_Eselectin: BioMAP Diversity Plus: LPS Assay for Eselectin Biomarker Activity (AID 2283077); conditions: primary human HUVEC with PBMC; actives raise or lower the signal
Procedure, shortened: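 Signal of E-selectin, detected by ELISA, served as the endpoint; cells were umbilical vein endothelium with PBMC, read 24 h after treatment. DMSO defined baseline, and both increases and decreases were fitted.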

[6] = read-out: Interleukin-8 (IL8), CXCL8 (gene 3576); experiment: BSK_LPS_IL8: BioMAP Diversity Plus: LPS Assay for Interleukin-8 (IL8) Biomarker Activity (AID 2283078); conditions: primary human HUVEC with PBMC; actives raise or lower the signal
Procedure, shortened: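 Endothelial cells and PBMC from human donors are co-cultured, treated with chemicals and LPS, then assayed for IL-8 by ELISA after 24 h. Parallel SRB staining (0.1% SRB after 10% TCA fixation, 560 nm) flags cytotoxicity.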

[7] = BSK_LPS_SRB: Viability Assessment in the BioMAP Diversity Plus: LPS Assay (AID 2283079); conditions: primary human HUVEC with PBMC;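 also: total protein by sulforhodamine B absorbance as a cytotoxicity measure; measured one day after compound addition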
Procedure, shortened: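 Overt cytotoxicity was gauged by sulforhodamine B total-protein staining in a primary human vascular endothelial and mononuclear cell co-culture 24 h post-dosing. Activity was fitted in both directions relative to DMSO.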

[8] = read-out: Interleukin-1 alpha (IL1a), IL1A (gene 3552); experiment: BSK_LPS_IL1a: BioMAP Diversity Plus: LPS Assay for Interleukin-1 alpha (IL1a) Biomarker Activity (AID 2283080); conditions: primary human HUVEC with PBMC; actives raise or lower the signal
Procedure, shortened: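 Measured: IL-1 alpha via ELISA at 24 h in LPS-activated human umbilical vein endothelium–PBMC co-culture. Baseline: DMSO, bidirectional fitting.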

[9] = read-out: Monocyte Chemoattractant Protein-1 (MCP1), CCL2 (gene 6347); experiment: BSK_LPS_MCP1: BioMAP Diversity Plus: LPS Assay for Monocyte Chemoattractant Protein-1 (MCP1) Biomarker Activity (AID 2283081); conditions: primary human HUVEC with PBMC; actives raise or lower the signal;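 as to AC50: secreted MCP-1 protein quantified by ELISA in culture supernatant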
Procedure, shortened: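 LPS-stimulated HUVEC/PBMC co-culture; chemical, 24 h; MCP-1 by ELISA; bidirectional fit vs DMSO; cytotoxicity via SRB (0.1% stain, 10% TCA fix, 560 nm) in parallel wells.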

Sequence of E-selectin (Homo sapiens) (P16581 whole entry, looked up): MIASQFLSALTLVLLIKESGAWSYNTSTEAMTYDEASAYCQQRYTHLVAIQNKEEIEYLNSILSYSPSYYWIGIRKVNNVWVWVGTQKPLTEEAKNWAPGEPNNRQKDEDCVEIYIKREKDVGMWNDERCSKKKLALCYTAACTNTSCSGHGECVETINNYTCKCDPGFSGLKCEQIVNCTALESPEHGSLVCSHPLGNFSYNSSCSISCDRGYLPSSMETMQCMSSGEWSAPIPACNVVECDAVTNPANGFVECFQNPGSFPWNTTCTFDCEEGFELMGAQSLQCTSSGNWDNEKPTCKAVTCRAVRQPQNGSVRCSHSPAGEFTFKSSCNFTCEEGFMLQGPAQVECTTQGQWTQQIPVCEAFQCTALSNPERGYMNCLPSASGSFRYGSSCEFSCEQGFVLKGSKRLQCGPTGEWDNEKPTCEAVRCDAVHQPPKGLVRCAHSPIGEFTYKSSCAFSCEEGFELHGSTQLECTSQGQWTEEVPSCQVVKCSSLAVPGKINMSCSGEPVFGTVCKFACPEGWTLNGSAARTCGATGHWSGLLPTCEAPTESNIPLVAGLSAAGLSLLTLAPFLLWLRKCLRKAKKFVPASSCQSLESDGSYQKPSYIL

For `NC(O)(C(F)(F)F)C(F)(F)F`, the outcome [1] was “inactive”, the outcome [2] was “inactive” and the outcome [3] was “inactive”. For the same compound, the outcome [4] was “inactive”, the outcome (CD40, CD40 (gene 958)) was “inactive” and the outcome [5] was “inactive”. For the same compound, the AC50 [6] was 5.33 µM (active), the outcome [6] was “inactive” and the outcome [7] was “inactive”. For the same compound, the outcome [8] was “inactive” and the outcome [9] was “inactive”.

With `Nc1cc([N+](=O)[O-])cc(Cl)c1O` the outcome [1] was “inactive”, the outcome [2] was “inactive” and the outcome [3] was “inactive”. The outcome [4] was “inactive”, the outcome (CD40, CD40 (gene 958)) was “inactive” and the outcome [5] was “inactive”. For the same compound, the outcome [6] was “inactive”, the outcome [7] was “inactive” and the outcome [8] was “inactive”. The outcome [9] was “inactive”.

For `COC(F)(C(F)F)C(F)(F)F` (centres undefined), the outcome [1] was “inactive”, the outcome [2] was “inactive” and the outcome [3] was “inactive”. The outcome [4] was “inactive”, the outcome (CD40, CD40 (gene 958)) was “inactive” and the outcome [5] was “inactive”. The outcome [6] was “inactive”, the outcome [7] was “inactive” and the outcome [8] was “inactive”. The outcome [9] was “inactive”.

For `O=C=Nc1cccc2c(N=C=O)cccc12`, the outcome [1] was “inactive”, the outcome [2] was “inactive” and the outcome [3] was “inactive”. The outcome [4] was “inactive”, the outcome (CD40, CD40 (gene 958)) was “inactive” and the outcome [5] was “inactive”. The outcome [6] was “inactive”, the outcome [7] was “inactive” and the outcome [8] was “inactive”. The outcome [9] was “inactive”.

With `Cc1ccc(O)c(-n2nc3ccccc3n2)c1` the outcome [1] was “inactive”, the outcome [2] was “inactive” and the outcome [3] was “inactive”. The outcome [4] was “inactive”, the outcome (CD40, CD40 (gene 958)) was “inactive” and the outcome [5] was “inactive”. The outcome [6] was “inactive”, the outcome [7] was “inactive” and the outcome [8] was “inactive”. For the same compound, the outcome [9] was “inactive”.

For `O=C(O)C(F)(F)C(F)(F)C(F)(F)C(=O)O`, the outcome [1] was “inactive”, the outcome [2] was “inactive” and the outcome [3] was “inactive”. The outcome [4] was “inactive”, the outcome (CD40, CD40 (gene 958)) was “inactive” and the outcome [5] was “inactive”. For the same compound, the outcome [6] was “inactive”, the outcome [7] was “inactive” and the outcome [8] was “inactive”. For the same compound, the outcome [9] was “inactive”.

With `OCC(F)(F)C(F)(F)C(F)(F)C(F)(F)C(F)(F)C(F)(F)CO` the outcome [1] was “inactive”, the outcome [2] was “inactive” and the outcome [3] was “inactive”. The outcome [4] was “inactive”, the outcome (CD40, CD40 (gene 958)) was “inactive” and the outcome [5] was “inactive”. For the same compound, the outcome [6] was “inactive”, the outcome [7] was “inactive” and the outcome [8] was “inactive”. For the same compound, the outcome [9] was “inactive”.

With `OCC(F)(F)C(F)(F)C(F)(F)C(F)(F)C(F)(F)C(F)(F)C(F)(F)C(F)(F)CO` the AC50 [1] was 55.2 µM (active) and 48.6 µM (active), the AC50 [2] was 50.8 µM (active) and 42.3 µM (active) and the AC50 [3] was 50.3 µM (active) and 49.4 µM (active). For the same compound, the outcome [4] was “inactive”, the outcome (CD40, CD40 (gene 958)) was “inactive” and the AC50 [5] was 0.559 µM (active). For the same compound, the outcome [5] was “inactive”, the outcome [6] was “inactive” and the outcome [7] was “inactive”. For the same compound, the outcome [8] was “inactive” and the outcome [9] was “inactive”.

For `CCN(CCO)S(=O)(=O)C(F)(F)C(F)(F)C(F)(F)C(F)(F)C(F)(F)C(F)(F)C(F)(F)C(F)(F)F`, the outcome [1] was “inactive”, the AC50 [2] was 14.4 µM (active) and the outcome [2] was “inactive”. For the same compound, the AC50 [3] was 21.7 µM (active) and 20.9 µM (active), the outcome [4] was “inactive” and the outcome (CD40, CD40 (gene 958)) was “inactive”. For the same compound, the AC50 [5] was 5.95 µM (active), the outcome [5] was “inactive” and the outcome [6] was “inactive”. For the same compound, the AC50 [7] was 39.4 µM (active) and 38.2 µM (active), the AC50 [8] was 23.7 µM (active) and 5.83 µM (active) and the AC50 [9] was 21.8 µM (active). For the same compound, the outcome [9] was “inactive”.

In the case of `O=C(F)C1(F)C(F)(F)C(F)(F)C(F)(F)C(F)(F)C1(F)F`, the outcome [1] is reported as “inactive”, the outcome [2] is reported as “inactive” and the outcome [3] is reported as “inactive”. For the same compound, the outcome [4] was “inactive”, the outcome (CD40, CD40 (gene 958)) was “inactive” and the outcome [5] was “inactive”. For the same compound, the outcome [6] was “inactive”, the outcome [7] was “inactive” and the outcome [8] was “inactive”. The outcome [9] was “inactive”.

In the case of `O=C(O)C(F)(F)OC(F)(F)C(F)(F)OC(F)(F)C(F)(F)OC(F)(F)F`, the outcome [1] is reported as “inactive”, the outcome [2] is reported as “inactive” and the outcome [3] is reported as “inactive”. For the same compound, the outcome [4] was “inactive”, the outcome (CD40, CD40 (gene 958)) was “inactive” and the outcome [5] was “inactive”. For the same compound, the AC50 [6] was 9.98 µM (active) and 20 µM (active), the outcome [6] was “inactive” and the outcome [7] was “inactive”. The outcome [8] was “inactive” and the outcome [9] was “inactive”.

With `FC(F)(F)C(F)(F)C(F)(F)C(F)(F)C(F)(F)C(F)(F)C(F)(F)CCI` the outcome [1] was “inactive”, the AC50 [2] was 3.94 µM (active) and the outcome [2] was “inactive”. The outcome [3] was “inactive”, the outcome [4] was “inactive” and the outcome (CD40, CD40 (gene 958)) was “inactive”. For the same compound, the outcome [5] was “inactive”, the outcome [6] was “inactive” and the outcome [7] was “inactive”. For the same compound, the outcome [8] was “inactive” and the outcome [9] was “inactive”.

With `O=C(O)C(F)(F)C(F)(F)C(F)(F)C(F)(F)C(F)(F)C(F)(F)C(F)F` the outcome [1] was “inactive”, the outcome [2] was “inactive” and the outcome [3] was “inactive”. For the same compound, the outcome [4] was “inactive”, the outcome (CD40, CD40 (gene 958)) was “inactive” and the outcome [5] was “inactive”. The AC50 [6] was 30 µM (active), the outcome [6] was “inactive” and the outcome [7] was “inactive”. The outcome [8] was “inactive” and the outcome [9] was “inactive”.

For `Cc1ccc(S(=O)(=O)C(I)I)cc1`, the AC50 [1] was 2.35 µM (active), the AC50 [2] was 2.71 µM (active) and the AC50 [3] was 5.24 µM (active). For the same compound, the AC50 [4] was 6.22 µM (active), the AC50 (CD40, CD40 (gene 958)) was 2.38 µM (active) and the AC50 [5] was 3.3 µM (active). The AC50 [6] was 4.27 µM (active), the AC50 [7] was 5.31 µM (active) and the AC50 [8] was 1.92 µM (active). For the same compound, the AC50 [9] was 3.77 µM (active).

With `C=CC(=O)OCCC(F)(F)C(F)(F)C(F)(F)C(F)(F)F` the outcome [1] was “inactive”, the outcome [2] was “inactive” and the outcome [3] was “inactive”. For the same compound, the outcome [4] was “inactive”, the AC50 (CD40, CD40 (gene 958)) was 30 µM (active) and 45.5 µM (active) and the outcome [5] was “inactive”. The outcome [6] was “inactive”, the outcome [7] was “inactive” and the outcome [8] was “inactive”. For the same compound, the outcome [9] was “inactive”.

In the case of `NC(=O)C(F)(F)C(F)(F)C(F)(F)C(F)F`, the outcome [1] is reported as “inactive”, the outcome [2] is reported as “inactive” and the outcome [3] is reported as “inactive”. The outcome [4] was “inactive”, the outcome (CD40, CD40 (gene 958)) was “inactive” and the outcome [5] was “inactive”. For the same compound, the AC50 [6] was 22.7 µM (active), the outcome [6] was “inactive” and the outcome [7] was “inactive”. The outcome [8] was “inactive” and the outcome [9] was “inactive”.
